# Measurements: PubChem BioAssay (EPA / NIEHS)
# Active and inactive are the calls of the source. How the source made its calls: active means hit-call score of the fitted dose curve at least 0.9, where 1 is the maximum; inactive means score below 0.9.
# Key:
# Conditions in all cases: mRNA level, 48 h; actives raise or lower the signal
# CYP2E1 (gene 1571) = experiment: LTEA_HepaRG_CYP2E1: Life Technologies and Expression Analysis (LTEA) Assay for CYP2E1 using HepaRG (AID 2283485)
# Outline: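 Readout is qRT-PCR of CYP2E1 mRNA, normalized to three housekeeping genes and fitted bidirectionally against 0.5% DMSO. HepaRG cells were dosed 48 h at eight concentrations, highest 100 uM with half-log dilutions.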
# CYP4A11 (gene 1579) = experiment: LTEA_HepaRG_CYP4A11: Life Technologies and Expression Analysis (LTEA) Assay for CYP4A11 using HepaRG (AID 2283486)
# Outline: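 Readout is CYP4A11 transcript level by qRT-PCR, normalized to three housekeeping genes and fitted bidirectionally against 0.5% DMSO. Human HepaRG cells were treated 48 h, in duplicate, with an 8-point half-log series topping at 100 uM.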
# [1] = read-out: Cytochrome P450 3A4 (Homo sapiens) (UniProt P08684); experiment: LTEA_HepaRG_CYP3A4: Life Technologies and Expression Analysis (LTEA) Assay for CYP3A4 using HepaRG (AID 2283487)
# Outline: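 CYP3A4 transcript measured by TaqMan qRT-PCR and normalized to three housekeeping genes after 48 h chemical exposure of human HepaRG cells. Top concentration 100 uM, half-log steps, 0.5% DMSO vehicle; gain or loss fitted against DMSO baseline.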
# [2] = read-out: DNA damage-inducible transcript 3 (DDIT3), DDIT3 (gene 1649); experiment: LTEA_HepaRG_DDIT3: Life Technologies and Expression Analysis (LTEA) Assay for DNA damage-inducible transcript 3 (DDIT3) using HepaRG (AID 2283488)
# Outline: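 Cells are human HepaRG liver cells treated for 48 h with eight half-log concentrations up to 100 uM in 0.5% DMSO. Transcript levels come from qRT-PCR normalized to three housekeeping genes, with activity fitted in both directions relative to vehicle.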
# [3] = read-out: Pro-epidermal growth factor (Homo sapiens) (UniProt P01133); experiment: LTEA_HepaRG_EGF: Life Technologies and Expression Analysis (LTEA) Assay for Epidermal growth factor (EGF) using HepaRG (AID 2283489)
# Outline: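 EGF transcript measured by Fluidigm TaqMan qRT-PCR with three housekeeping genes for normalization, 48 h after dosing HepaRG cultures in duplicate (top 100 uM, half-log steps, 0.5% DMSO vehicle). Gain or loss relative to DMSO fitted.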
# [4] = read-out: Early growth response protein 1 (EGR1) transcription factor, EGR1 (gene 1958); experiment: LTEA_HepaRG_EGR1: Life Technologies and Expression Analysis (LTEA) Assay for Early growth response protein 1 (EGR1) transcription factor using HepaRG (AID 2283490)
# Outline: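 EGR1 transcript levels quantified by qRT-PCR (Fluidigm arrays) against three housekeeping genes after 48 h chemical exposure of HepaRG cells. Eight-point half-log series topping at 100 uM, 0.5% DMSO vehicle, analyzed for gain or loss.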
# [5] = read-out: Cytochrome P450 3A7 (Homo sapiens) (UniProt P24462); experiment: LTEA_HepaRG_CYP3A7: Life Technologies and Expression Analysis (LTEA) Assay for CYP3A7 using HepaRG (AID 2283492)
# Outline: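 CYP3A7 transcript measured by qRT-PCR (ACTB, GAPDH, POLR2A normalization) after 48 h chemical exposure of HepaRG cells in duplicate. Eight half-log concentrations, maximum 100 uM, 0.5% DMSO vehicle; bidirectional curve fitting against DMSO baseline.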
# CYP3A5 (gene 1577) = experiment: LTEA_HepaRG_CYP3A5: Life Technologies and Expression Analysis (LTEA) Assay for CYP3A5 using HepaRG (AID 2283493)
# Outline: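 Human HepaRG hepatic cells receive 48 h chemical treatment at eight concentrations (half-log steps from 100 uM) in 0.5% DMSO. Expression of CYP3A5 is quantified by Fluidigm qRT-PCR and normalized to three reference genes.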
# [6] = read-out: Fatty Acid-Binding Protein 1 (FABP1), FABP1 (gene 2168); experiment: LTEA_HepaRG_FABP1: Life Technologies and Expression Analysis (LTEA) Assay for Fatty Acid-Binding Protein 1 (FABP1) using HepaRG (AID 2283494)
# Outline: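 FABP1 expression by TaqMan qRT-PCR, normalised to three housekeeping genes, in HepaRG cells after 48 h chemical treatment. Eight-point half-log series topping at 100 uM in 0.5% DMSO, duplicates; gain or loss fitted relative to vehicle.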
# [7] = read-out: Cytochrome P450 4A22 (Homo sapiens) (UniProt Q5TCH4); experiment: LTEA_HepaRG_CYP4A22: Life Technologies and Expression Analysis (LTEA) Assay for Cytochrome P450 4A22 (CYP4A22) using HepaRG (AID 2283495)
# Outline: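 Gene expression measured by qRT-PCR against three housekeeping genes (ACTB, GAPDH, POLR2A), with gain or loss fitted relative to 0.5% DMSO vehicle. HepaRG cultures received 48 h chemical treatment, top concentration 100 uM, half-log steps, duplicate wells.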
# [8] = read-out: Cytochrome P450 7A1 (Homo sapiens) (UniProt P22680); experiment: LTEA_HepaRG_CYP7A1: Life Technologies and Expression Analysis (LTEA) Assay for Cytochrome P450 7A1 (CYP7A1) using HepaRG (AID 2283496)
# Outline: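 HepaRG, 48 h exposure, 8-pt half-log series from 100 uM, 0.5% DMSO vehicle, duplicates. Readout: TaqMan qRT-PCR mRNA vs three housekeeping genes; bidirectional curve fit against DMSO baseline.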
# [9] = read-out: Glutathione S-Transferase (GSTA2), GSTA2 (gene 2939); experiment: LTEA_HepaRG_GSTA2: Life Technologies and Expression Analysis (LTEA) Assay for Glutathione S-Transferase (GSTA2) using HepaRG (AID 2283497)
# Outline: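 GSTA2 transcript levels came from Fluidigm TaqMan qRT-PCR normalized to three housekeeping genes, fitted in both directions against DMSO. HepaRG cultures received chemicals for 48 h in serum-free induction medium (0.5% DMSO), 8 half-log concentrations up to 100 uM, duplicate.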
# [10] = read-out: Glutamate-cysteine ligase catalytic (GCLC), GCLC (gene 2729); experiment: LTEA_HepaRG_GCLC: Life Technologies and Expression Analysis (LTEA) Assay for Glutamate-cysteine ligase catalytic (GCLC) using HepaRG (AID 2283498)
# Outline: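 Expression by TaqMan qRT-PCR, normalized to three housekeeping genes (ACTB, GAPDH, POLR2A), with up- or down-regulation fitted against DMSO. HepaRG cells dosed in duplicate for 48 h with 8 half-log concentrations up to 100 uM, vehicle 0.5% DMSO.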
# [11] = read-out: growth arrest and DNA damage 45 (GADD45G), GADD45G (gene 10912); experiment: LTEA_HepaRG_GADD45G: Life Technologies and Expression Analysis (LTEA) Assay for growth arrest and DNA damage 45 (GADD45G) using HepaRG (AID 2283499)
# Outline: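 GADD45G transcript level by qRT-PCR (housekeeping-normalized: ACTB, GAPDH, POLR2A) after 48 h chemical treatment of a single HepaRG lot in serum-free induction medium; eight-point half-log series up to 100 uM in 0.5% DMSO, duplicates, up- or down-regulation scored.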
# [12] = read-out: Glutamate-cysteine ligase regulatory (GCLM), GCLM (gene 2730); experiment: LTEA_HepaRG_GCLM: Life Technologies and Expression Analysis (LTEA) Assay for Glutamate-cysteine ligase regulatory (GCLM) using HepaRG (AID 2283500)
# Outline: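 Endpoint is GCLM transcript level by qRT-PCR, normalized to three housekeeping genes, after 48 h chemical exposure of human HepaRG cells (0.5% DMSO vehicle, top 100 uM, half-log dilutions). Fitting was bidirectional relative to DMSO.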
# [13] = read-out: Heat shock 70 kDa protein 1 (HSPA1A), gene 3303; experiment: LTEA_HepaRG_HSPA1A: Life Technologies and Expression Analysis (LTEA) Assay for Heat shock 70 kDa protein 1 (HSPA1A) using HepaRG (AID 2283502)
# Outline: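 Cells were plated and cultured for 48 h, then switched to serum-free induction medium. Chemicals were added at eight half-log concentrations up to 100 uM for 48 h. RNA was then isolated and HSPA1A measured by qRT-PCR with bidirectional curve fitting against DMSO.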
# [14] = read-out: Hypoxia-inducible factor 1-alpha (Homo sapiens) (UniProt Q16665); experiment: LTEA_HepaRG_HIF1A: Life Technologies and Expression Analysis (LTEA) Assay for Hypoxia-inducible factor 1 (HIF1A) Trancription factor using HepaRG (AID 2283503)
# Outline: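 HIF1A transcript level read by qRT-PCR (ACTB, GAPDH, POLR2A normalization) after 48 h chemical exposure of HepaRG cultures. Eight half-log concentrations, top 100 uM, 0.5% DMSO vehicle, duplicates; bidirectional curve fit against DMSO baseline.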
# [15] = read-out: 3-Hydroxy-3-Methylglutaryl-CoA Synthase 2 (HMGCS2), HMGCS2 (gene 3158); experiment: LTEA_HepaRG_HMGCS2: Life Technologies and Expression Analysis (LTEA) Assay for 3-Hydroxy-3-Methylglutaryl-CoA Synthase 2 (HMGCS2) using HepaRG (AID 2283504)
# Outline: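 Readout is HMGCS2 transcript by qRT-PCR, housekeeping-normalised (ACTB/GAPDH/POLR2A) and fitted bidirectionally against 0.5% DMSO. Differentiated HepaRG cells received chemicals 48 h, duplicate wells, eight half-log concentrations topping at 100 uM.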
# [16] = read-out: Ezrin (EZR), EZR (gene 7430); experiment: LTEA_HepaRG_EZR: Life Technologies and Expression Analysis (LTEA) Assay for Ezrin (EZR) using HepaRG (AID 2283491)
# Outline: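 HepaRG, 48 h chemical exposure, 8-pt half-log series from 100 uM, 0.5% DMSO vehicle, duplicates. Read-out: EZR mRNA by TaqMan qRT-PCR (Fluidigm array), housekeeping-normalized; bidirectional curve fit vs DMSO baseline.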
# [17] = read-out: Glutathione S-transferase M3 (GSTM3), GSTM3 (gene 2947); experiment: LTEA_HepaRG_GSTM3: Life Technologies and Expression Analysis (LTEA) Assay for Glutathione S-transferase M3 (GSTM3) using HepaRG (AID 2283501)
# Outline: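 GSTM3 transcript levels came from Fluidigm TaqMan qRT-PCR normalized to three housekeeping genes, fitted in both directions against DMSO. HepaRG cultures received chemicals for 48 h in serum-free induction medium (0.5% DMSO), 8 half-log concentrations up to 100 uM, duplicate.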
# Cytochrome P450 3A7 (Homo sapiens), sequence (P24462 whole entry, looked up): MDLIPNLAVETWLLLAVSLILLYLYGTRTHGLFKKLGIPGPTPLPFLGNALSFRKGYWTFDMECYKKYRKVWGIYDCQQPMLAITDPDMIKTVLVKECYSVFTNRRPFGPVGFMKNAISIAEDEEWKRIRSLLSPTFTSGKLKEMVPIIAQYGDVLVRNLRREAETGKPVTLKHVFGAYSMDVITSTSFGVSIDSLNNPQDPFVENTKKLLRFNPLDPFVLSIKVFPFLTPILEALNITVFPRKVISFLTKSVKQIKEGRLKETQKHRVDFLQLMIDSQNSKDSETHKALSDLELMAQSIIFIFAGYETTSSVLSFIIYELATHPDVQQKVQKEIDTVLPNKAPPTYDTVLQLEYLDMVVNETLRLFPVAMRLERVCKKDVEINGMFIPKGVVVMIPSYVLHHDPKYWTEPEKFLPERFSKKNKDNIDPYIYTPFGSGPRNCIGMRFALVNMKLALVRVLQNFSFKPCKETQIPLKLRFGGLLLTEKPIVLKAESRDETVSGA
# Hypoxia-inducible factor 1-alpha (Homo sapiens), sequence (Q16665 whole entry, looked up): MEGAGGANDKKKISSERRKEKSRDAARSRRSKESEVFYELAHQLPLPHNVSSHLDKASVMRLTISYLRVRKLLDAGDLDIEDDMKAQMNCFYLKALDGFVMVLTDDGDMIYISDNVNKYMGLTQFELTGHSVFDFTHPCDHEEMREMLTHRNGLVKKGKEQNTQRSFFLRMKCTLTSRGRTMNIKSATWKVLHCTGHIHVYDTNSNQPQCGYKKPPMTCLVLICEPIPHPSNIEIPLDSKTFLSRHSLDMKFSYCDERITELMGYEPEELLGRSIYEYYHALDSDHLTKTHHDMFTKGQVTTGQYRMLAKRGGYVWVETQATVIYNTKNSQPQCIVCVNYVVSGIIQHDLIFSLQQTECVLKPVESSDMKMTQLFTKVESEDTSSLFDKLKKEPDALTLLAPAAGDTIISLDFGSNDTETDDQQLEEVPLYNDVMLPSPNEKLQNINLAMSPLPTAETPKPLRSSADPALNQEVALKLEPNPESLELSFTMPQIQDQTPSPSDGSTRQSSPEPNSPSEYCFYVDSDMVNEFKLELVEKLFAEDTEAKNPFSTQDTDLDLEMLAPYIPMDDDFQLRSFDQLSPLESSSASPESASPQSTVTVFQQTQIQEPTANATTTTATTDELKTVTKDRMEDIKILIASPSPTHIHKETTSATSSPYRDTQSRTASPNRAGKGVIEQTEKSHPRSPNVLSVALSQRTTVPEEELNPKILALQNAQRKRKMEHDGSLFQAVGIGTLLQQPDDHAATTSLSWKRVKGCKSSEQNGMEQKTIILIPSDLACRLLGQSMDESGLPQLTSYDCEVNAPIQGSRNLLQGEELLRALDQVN
# Cytochrome P450 3A4 (Homo sapiens), sequence (P08684 whole entry, looked up): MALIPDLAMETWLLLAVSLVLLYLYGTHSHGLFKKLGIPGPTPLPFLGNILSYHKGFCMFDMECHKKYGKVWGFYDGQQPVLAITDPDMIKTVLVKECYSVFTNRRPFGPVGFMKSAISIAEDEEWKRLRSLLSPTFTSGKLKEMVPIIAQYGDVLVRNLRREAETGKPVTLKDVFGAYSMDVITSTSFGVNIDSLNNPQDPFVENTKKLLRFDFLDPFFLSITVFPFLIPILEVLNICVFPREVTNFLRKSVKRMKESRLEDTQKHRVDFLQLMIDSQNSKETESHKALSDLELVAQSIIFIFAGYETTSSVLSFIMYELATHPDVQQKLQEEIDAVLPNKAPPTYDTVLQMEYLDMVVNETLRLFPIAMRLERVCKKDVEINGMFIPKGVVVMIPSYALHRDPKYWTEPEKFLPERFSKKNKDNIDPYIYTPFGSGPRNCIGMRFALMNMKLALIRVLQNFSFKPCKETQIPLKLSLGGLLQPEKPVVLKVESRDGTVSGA
compound,measurement,setting,value
c1ccc2c(c1)-c1cccc3c1c-2cc1ccccc13,AC50,CYP2E1 (gene 1571),14.7 µM (active)
same,AC50,CYP4A11 (gene 1579),26.1 µM (active)
same,AC50,[1],7.02 µM (active)
same,AC50,[2],7.35 µM (active)
same,outcome,[3],inactive
same,AC50,[4],0.404 µM (active)
same,AC50,[5],13 µM (active)
same,AC50,CYP3A5 (gene 1577),5.37 µM (active)
same,AC50,[6],19.1 µM (active)
same,AC50,[7],29.1 µM (active)
same,AC50,[8],15.6 µM (active)
same,AC50,[9],17.9 µM (active)
same,outcome,[10],inactive
same,AC50,[11],14 µM (active)
same,outcome,[12],inactive
same,AC50,[13],18.5 µM (active)
same,outcome,[14],inactive
same,AC50,[15],16.1 µM (active)
O=C1CN(N=Cc2ccc([N+](=O)[O-])o2)C(=O)N1,AC50,CYP2E1 (gene 1571),52.7 µM (active)
same,AC50,CYP4A11 (gene 1579),45.7 µM (active)
same,AC50,[2],80.7 µM (active)
same,outcome,[3],inactive
same,outcome,[4],inactive
same,outcome,[16],inactive
same,outcome,[5],inactive
same,outcome,CYP3A5 (gene 1577),inactive
same,AC50,[6],41.9 µM (active)
same,AC50,[7],44.3 µM (active)
same,AC50,[8],22.2 µM (active)
same,AC50,[9],81.8 µM (active)
same,outcome,[10],inactive
same,AC50,[11],71.6 µM (active)
same,AC50,[12],72.5 µM (active)
same,outcome,[17],inactive
same,outcome,[13],inactive
same,outcome,[14],inactive
same,AC50,[15],72 µM (active)
Cc1ccc(S(=O)(=O)NC(=O)NN2CCCCCC2)cc1,outcome,[2],inactive
same,outcome,[3],inactive
same,outcome,[4],inactive
same,outcome,[16],inactive
same,outcome,[6],inactive
same,outcome,[9],inactive
same,outcome,[10],inactive
same,outcome,[11],inactive
same,outcome,[13],inactive
same,outcome,[15],inactive
COCc1nnc(-c2ccc[n+]([O-])c2)n1-c1c(Cl)c(Cl)cc2[nH]c(=O)c(=O)[nH]c12,outcome,CYP2E1 (gene 1571),inactive
same,outcome,CYP4A11 (gene 1579),inactive
same,outcome,[1],inactive
same,outcome,[2],inactive
same,outcome,[3],inactive
same,outcome,[4],inactive
same,outcome,[16],inactive
same,outcome,[5],inactive
same,outcome,CYP3A5 (gene 1577),inactive
same,outcome,[6],inactive
same,outcome,[7],inactive
same,outcome,[8],inactive
same,outcome,[9],inactive
same,outcome,[10],inactive
same,outcome,[11],inactive
same,outcome,[13],inactive
same,outcome,[14],inactive
same,outcome,[15],inactive
